# Assay results from the supplement of paper PMC4466140.
# Molecular target: AgAbp1
# Test: SPOT peptide array binding signal intensity (averaged, normalized) (arbitrary units (background-subtracted, floor 0; scale differs between SH3 domains)); higher = stronger binding of the SH3 domain to the peptide
# Method in brief: (§1)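 GST-fused SH3 domains from four yeast species were expressed in E. coli BL21(DE3), purified on glutathione Sepharose and incubated at 10 μg/ml overnight at 4°C in TBS-based blocking buffer on cellulose membranes carrying synthetic 15-mer peptides, with cysteines replaced by serines. Bound protein was detected with anti-GST antibody, an HRP anti-mouse secondary and luminol, then imaged and quantified with Genespotter. Binding signal is the normalized, background-subtracted spot intensity averaged over replicates, in arbitrary units that differ between domains.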
row,Binder,SPOT peptide array binding signal intensity
1,FYHRPAPKPPVTKKV,250

# Molecular target: AgBbc1
# Test: as above
# Method in brief: as §1
row,Binder,SPOT peptide array binding signal intensity
1,FYHRPAPKPPVTKKV,123

# Molecular target: AgBem1-D1
# Test: as above
# Method in brief: as §1
row,Binder,SPOT peptide array binding signal intensity
1,FYHRPAPKPPVTKKV,68

# Molecular target: AgBzz1-D1
# Test: as above
# Method in brief: as §1
row,Binder,SPOT peptide array binding signal intensity
1,FYHRPAPKPPVTKKV,89

# Molecular target: AgBzz1-D2
# Test: as above
# Method in brief: as §1
row,Binder,SPOT peptide array binding signal intensity
1,FYHRPAPKPPVTKKV,65

# Molecular target: AgCyk3
# Test: as above
# Method in brief: as §1
row,Binder,SPOT peptide array binding signal intensity
1,FYHRPAPKPPVTKKV,6

# Molecular target: AgFus1
# Test: as above
# Method in brief: as §1
row,Binder,SPOT peptide array binding signal intensity
1,FYHRPAPKPPVTKKV,≤ 0

# Molecular target: AgHof1
# Test: as above
# Method in brief: as §1
row,Binder,SPOT peptide array binding signal intensity
1,FYHRPAPKPPVTKKV,3

# Molecular target: AgHse1
# Test: as above
# Method in brief: as §1
row,Binder,SPOT peptide array binding signal intensity
1,FYHRPAPKPPVTKKV,≤ 0

# Molecular target: AgLsb1
# Test: as above
# Method in brief: as §1
row,Binder,SPOT peptide array binding signal intensity
1,FYHRPAPKPPVTKKV,138

# Molecular target: AgLsb4
# Test: as above
# Method in brief: as §1
row,Binder,SPOT peptide array binding signal intensity
1,FYHRPAPKPPVTKKV,≤ 0

# Molecular target: AgMyo5
# Test: as above
# Method in brief: as §1
row,Binder,SPOT peptide array binding signal intensity
1,FYHRPAPKPPVTKKV,38.8

# Molecular target: AgNbp2
# Test: as above
# Method in brief: as §1
row,Binder,SPOT peptide array binding signal intensity
1,FYHRPAPKPPVTKKV,1040

# Molecular target: AgRvs167
# Test: as above
# Method in brief: as §1
row,Binder,SPOT peptide array binding signal intensity
1,FYHRPAPKPPVTKKV,1.33

# Molecular target: AgSho1
# Test: as above
# Method in brief: as §1
row,Binder,SPOT peptide array binding signal intensity
1,FYHRPAPKPPVTKKV,≤ 0

# Molecular target: AgSla1-D1-D2
# Test: as above
# Method in brief: as §1
row,Binder,SPOT peptide array binding signal intensity
1,FYHRPAPKPPVTKKV,≤ 0

# Molecular target: AgSla1-D3
# Test: as above
# Method in brief: as §1
row,Binder,SPOT peptide array binding signal intensity
1,FYHRPAPKPPVTKKV,6.5

# Molecular target: CaAbp1-D1
# Test: as above
# Method in brief: as §1
row,Binder,SPOT peptide array binding signal intensity
1,FYHRPAPKPPVTKKV,281

# Molecular target: CaAbp1-D2
# Test: as above
# Method in brief: as §1
row,Binder,SPOT peptide array binding signal intensity
1,FYHRPAPKPPVTKKV,269

# Molecular target: CaBbc1
# Test: as above
# Method in brief: as §1
row,Binder,SPOT peptide array binding signal intensity
1,FYHRPAPKPPVTKKV,454

# Molecular target: CaBem1-D1
# Test: as above
# Method in brief: as §1
row,Binder,SPOT peptide array binding signal intensity
1,FYHRPAPKPPVTKKV,364

# Molecular target: CaBzz1-D1
# Test: as above
# Method in brief: as §1
row,Binder,SPOT peptide array binding signal intensity
1,FYHRPAPKPPVTKKV,2440

# Molecular target: CaBzz1-D2
# Test: as above
# Method in brief: as §1
row,Binder,SPOT peptide array binding signal intensity
1,FYHRPAPKPPVTKKV,529

# Molecular target: CaCyk3
# Test: as above
# Method in brief: as §1
row,Binder,SPOT peptide array binding signal intensity
1,FYHRPAPKPPVTKKV,10.5

# Molecular target: CaFus1
# Test: as above
# Method in brief: as §1
row,Binder,SPOT peptide array binding signal intensity
1,FYHRPAPKPPVTKKV,≤ 0

# Molecular target: CaHof1
# Test: as above
# Method in brief: as §1
row,Binder,SPOT peptide array binding signal intensity
1,FYHRPAPKPPVTKKV,≤ 0

# Molecular target: CaHse1
# Test: as above
# Method in brief: as §1
row,Binder,SPOT peptide array binding signal intensity
1,FYHRPAPKPPVTKKV,≤ 0

# Molecular target: CaLsb1
# Test: as above
# Method in brief: as §1
row,Binder,SPOT peptide array binding signal intensity
1,FYHRPAPKPPVTKKV,3

# Molecular target: CaLsb4
# Test: as above
# Method in brief: as §1
row,Binder,SPOT peptide array binding signal intensity
1,FYHRPAPKPPVTKKV,≤ 0

# Molecular target: CaMyo5
# Test: as above
# Method in brief: as §1
row,Binder,SPOT peptide array binding signal intensity
1,FYHRPAPKPPVTKKV,8
